In ChEMBL document CHEMBL2218924, “A broad activity screen in support of a chemogenomic map for kinase signalling research and drug discovery” (Biochem J, 2013):

Legend:
[1] = target: Tyrosine-protein kinase FRK (Homo sapiens) (UniProt P42685); details: at 1 µM
[2] = target: Tyrosine-protein kinase FRK (Homo sapiens) (UniProt P42685); details: at 10 µM
[3] = target: Serine/threonine-protein kinase pim-1 (Homo sapiens) (UniProt P11309); details: at 1 µM
[4] = target: Serine/threonine-protein kinase pim-1 (Homo sapiens) (UniProt P11309); details: at 10 µM
[5] = target: Serine/threonine-protein kinase pim-2 (Homo sapiens) (UniProt Q9P1W9); details: at 1 µM
Sequence of Serine/threonine-protein kinase pim-2 (Homo sapiens) (Q9P1W9 whole entry, looked up): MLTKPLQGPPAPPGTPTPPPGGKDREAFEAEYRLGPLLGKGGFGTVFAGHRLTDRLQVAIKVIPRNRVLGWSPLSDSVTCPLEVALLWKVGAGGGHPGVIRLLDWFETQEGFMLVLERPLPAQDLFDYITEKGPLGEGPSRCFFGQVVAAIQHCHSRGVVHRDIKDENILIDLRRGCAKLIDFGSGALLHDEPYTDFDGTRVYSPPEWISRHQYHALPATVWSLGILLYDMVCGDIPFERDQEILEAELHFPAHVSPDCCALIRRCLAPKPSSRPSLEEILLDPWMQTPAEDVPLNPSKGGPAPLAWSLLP

[6] = target: Serine/threonine-protein kinase pim-2 (Homo sapiens) (UniProt Q9P1W9); details: at 10 µM
[7] = target: Serine/threonine-protein kinase pim-3 (Homo sapiens) (UniProt Q86V86); details: at 1 µM
[8] = target: Serine/threonine-protein kinase pim-3 (Homo sapiens) (UniProt Q86V86); details: at 10 µM
[9] = target: Serine/threonine-protein kinase PLK3 (Homo sapiens) (UniProt Q9H4B4); details: at 1 µM
Sequence of Serine/threonine-protein kinase PLK3 (Homo sapiens) (Q9H4B4 whole entry, looked up): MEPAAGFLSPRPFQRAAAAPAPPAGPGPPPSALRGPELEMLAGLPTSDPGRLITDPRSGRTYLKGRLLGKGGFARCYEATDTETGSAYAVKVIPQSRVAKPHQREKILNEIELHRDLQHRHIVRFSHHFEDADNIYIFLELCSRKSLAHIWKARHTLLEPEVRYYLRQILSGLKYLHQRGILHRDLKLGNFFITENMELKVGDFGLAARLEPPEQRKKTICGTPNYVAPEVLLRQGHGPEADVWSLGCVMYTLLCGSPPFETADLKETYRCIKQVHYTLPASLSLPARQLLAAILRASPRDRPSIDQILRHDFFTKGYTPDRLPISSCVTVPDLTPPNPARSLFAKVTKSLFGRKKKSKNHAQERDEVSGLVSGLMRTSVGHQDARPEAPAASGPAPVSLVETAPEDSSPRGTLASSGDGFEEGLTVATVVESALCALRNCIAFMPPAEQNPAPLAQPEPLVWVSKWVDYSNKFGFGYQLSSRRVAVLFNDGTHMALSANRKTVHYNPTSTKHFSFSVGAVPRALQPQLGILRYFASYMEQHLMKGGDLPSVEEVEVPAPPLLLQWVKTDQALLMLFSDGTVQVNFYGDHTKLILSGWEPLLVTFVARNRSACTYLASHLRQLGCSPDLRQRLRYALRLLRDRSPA

[10] = target: Serine/threonine-protein kinase PLK3 (Homo sapiens) (UniProt Q9H4B4); details: at 10 µM
[11] = target: T1, cAMP-dependent protein kinase catalytic subunit PRKX (Homo sapiens) (UniProt P51817); details: at 1 µM
T1 sequence (whole entry): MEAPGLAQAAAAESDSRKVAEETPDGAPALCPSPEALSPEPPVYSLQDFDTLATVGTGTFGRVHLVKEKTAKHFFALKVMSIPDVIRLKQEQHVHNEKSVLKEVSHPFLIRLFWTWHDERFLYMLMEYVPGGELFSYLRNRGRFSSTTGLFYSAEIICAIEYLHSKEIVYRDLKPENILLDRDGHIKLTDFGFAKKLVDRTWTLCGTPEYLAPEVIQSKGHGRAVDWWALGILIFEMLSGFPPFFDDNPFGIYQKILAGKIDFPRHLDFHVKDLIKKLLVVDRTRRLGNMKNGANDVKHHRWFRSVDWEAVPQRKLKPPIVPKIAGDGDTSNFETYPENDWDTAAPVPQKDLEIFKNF

[12] = target: T1, cAMP-dependent protein kinase catalytic subunit PRKX (Homo sapiens); details: at 10 µM
[13] = target: T2, Phosphorylase b kinase gamma catalytic chain, liver/testis isoform (Homo sapiens) (UniProt P15735); details: at 1 µM
T2 sequence (whole entry): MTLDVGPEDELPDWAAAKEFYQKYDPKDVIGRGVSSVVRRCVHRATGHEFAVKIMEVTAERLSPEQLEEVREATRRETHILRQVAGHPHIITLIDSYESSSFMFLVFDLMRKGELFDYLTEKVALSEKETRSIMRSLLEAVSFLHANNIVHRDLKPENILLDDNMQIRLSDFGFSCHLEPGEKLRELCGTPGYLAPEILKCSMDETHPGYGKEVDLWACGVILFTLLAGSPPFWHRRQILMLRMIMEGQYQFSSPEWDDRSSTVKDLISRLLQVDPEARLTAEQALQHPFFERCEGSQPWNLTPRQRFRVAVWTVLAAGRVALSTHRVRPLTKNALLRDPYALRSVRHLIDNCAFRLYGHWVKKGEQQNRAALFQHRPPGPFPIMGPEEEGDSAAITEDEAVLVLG

[14] = target: T2, Phosphorylase b kinase gamma catalytic chain, liver/testis isoform (Homo sapiens); details: at 10 µM
[15] = target: Serine/threonine-protein kinase PLK1 (Homo sapiens) (UniProt P53350); details: at 1 µM
Sequence of Serine/threonine-protein kinase PLK1 (Homo sapiens) (P53350 whole entry): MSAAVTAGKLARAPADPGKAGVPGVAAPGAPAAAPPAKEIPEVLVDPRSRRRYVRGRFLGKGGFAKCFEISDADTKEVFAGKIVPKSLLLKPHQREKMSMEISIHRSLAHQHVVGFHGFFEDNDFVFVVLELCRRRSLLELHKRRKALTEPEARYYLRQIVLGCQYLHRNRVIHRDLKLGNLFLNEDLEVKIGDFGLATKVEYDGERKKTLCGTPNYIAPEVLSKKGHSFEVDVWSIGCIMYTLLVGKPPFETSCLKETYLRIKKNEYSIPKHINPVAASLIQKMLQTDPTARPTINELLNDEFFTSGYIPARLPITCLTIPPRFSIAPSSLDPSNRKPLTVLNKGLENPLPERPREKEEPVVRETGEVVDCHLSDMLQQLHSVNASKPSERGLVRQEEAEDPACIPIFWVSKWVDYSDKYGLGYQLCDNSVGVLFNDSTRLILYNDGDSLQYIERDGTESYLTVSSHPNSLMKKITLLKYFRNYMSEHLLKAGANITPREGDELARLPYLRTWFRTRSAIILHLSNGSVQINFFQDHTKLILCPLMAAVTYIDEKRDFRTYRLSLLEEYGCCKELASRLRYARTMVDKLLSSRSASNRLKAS

[16] = target: Serine/threonine-protein kinase PLK1 (Homo sapiens) (UniProt P53350); details: at 10 µM
[17] = target: Protein-tyrosine kinase 2-beta (Homo sapiens) (UniProt Q14289); details: at 1 µM
Sequence of Protein-tyrosine kinase 2-beta (Homo sapiens) (Q14289 whole entry, looked up): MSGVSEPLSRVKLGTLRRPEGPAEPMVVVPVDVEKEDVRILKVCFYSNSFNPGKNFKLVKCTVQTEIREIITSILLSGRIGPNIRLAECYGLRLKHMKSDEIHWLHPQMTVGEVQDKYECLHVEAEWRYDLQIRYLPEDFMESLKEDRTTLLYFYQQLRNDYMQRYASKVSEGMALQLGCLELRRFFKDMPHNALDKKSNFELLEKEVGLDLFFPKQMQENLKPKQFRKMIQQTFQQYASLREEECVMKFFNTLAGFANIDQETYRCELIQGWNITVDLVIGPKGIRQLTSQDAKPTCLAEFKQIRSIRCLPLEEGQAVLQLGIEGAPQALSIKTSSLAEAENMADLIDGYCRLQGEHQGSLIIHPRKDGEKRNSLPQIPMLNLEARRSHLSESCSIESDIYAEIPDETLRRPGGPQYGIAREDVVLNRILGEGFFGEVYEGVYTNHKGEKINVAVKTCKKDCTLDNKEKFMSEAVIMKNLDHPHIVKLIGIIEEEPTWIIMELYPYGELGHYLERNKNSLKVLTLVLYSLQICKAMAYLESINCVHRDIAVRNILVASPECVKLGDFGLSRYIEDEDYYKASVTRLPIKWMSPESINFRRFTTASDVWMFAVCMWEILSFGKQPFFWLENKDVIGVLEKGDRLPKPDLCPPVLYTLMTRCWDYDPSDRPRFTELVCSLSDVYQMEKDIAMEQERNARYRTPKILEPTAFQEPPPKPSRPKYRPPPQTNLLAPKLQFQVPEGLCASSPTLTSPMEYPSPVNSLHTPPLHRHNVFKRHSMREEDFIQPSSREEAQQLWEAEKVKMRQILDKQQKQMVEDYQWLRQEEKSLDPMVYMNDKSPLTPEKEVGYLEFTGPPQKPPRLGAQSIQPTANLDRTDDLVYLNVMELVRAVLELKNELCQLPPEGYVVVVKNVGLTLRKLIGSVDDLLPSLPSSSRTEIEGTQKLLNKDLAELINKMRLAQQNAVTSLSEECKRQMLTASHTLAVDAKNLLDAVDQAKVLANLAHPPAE

[18] = target: Protein-tyrosine kinase 2-beta (Homo sapiens) (UniProt Q14289); details: at 10 µM
[19] = target: Receptor-interacting serine/threonine-protein kinase 2 (Homo sapiens) (UniProt O43353); details: at 1 µM
Sequence of Receptor-interacting serine/threonine-protein kinase 2 (Homo sapiens) (O43353 whole entry): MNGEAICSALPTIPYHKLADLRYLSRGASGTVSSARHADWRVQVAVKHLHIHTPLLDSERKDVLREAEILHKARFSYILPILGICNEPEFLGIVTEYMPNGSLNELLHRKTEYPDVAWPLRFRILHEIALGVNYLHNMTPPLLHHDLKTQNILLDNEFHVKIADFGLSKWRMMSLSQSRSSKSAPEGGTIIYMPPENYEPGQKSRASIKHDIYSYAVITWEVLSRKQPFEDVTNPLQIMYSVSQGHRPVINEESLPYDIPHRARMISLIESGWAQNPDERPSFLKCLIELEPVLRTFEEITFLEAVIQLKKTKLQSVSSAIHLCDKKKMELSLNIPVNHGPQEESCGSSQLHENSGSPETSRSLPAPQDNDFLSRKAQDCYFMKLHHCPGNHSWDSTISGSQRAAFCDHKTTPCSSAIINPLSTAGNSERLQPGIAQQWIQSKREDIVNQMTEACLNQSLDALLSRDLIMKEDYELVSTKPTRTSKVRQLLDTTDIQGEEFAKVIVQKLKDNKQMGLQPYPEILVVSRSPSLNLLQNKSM

[20] = target: Receptor-interacting serine/threonine-protein kinase 2 (Homo sapiens) (UniProt O43353); details: at 10 µM

Sequence of Serine/threonine-protein kinase pim-1 (Homo sapiens) (P11309 whole entry, looked up): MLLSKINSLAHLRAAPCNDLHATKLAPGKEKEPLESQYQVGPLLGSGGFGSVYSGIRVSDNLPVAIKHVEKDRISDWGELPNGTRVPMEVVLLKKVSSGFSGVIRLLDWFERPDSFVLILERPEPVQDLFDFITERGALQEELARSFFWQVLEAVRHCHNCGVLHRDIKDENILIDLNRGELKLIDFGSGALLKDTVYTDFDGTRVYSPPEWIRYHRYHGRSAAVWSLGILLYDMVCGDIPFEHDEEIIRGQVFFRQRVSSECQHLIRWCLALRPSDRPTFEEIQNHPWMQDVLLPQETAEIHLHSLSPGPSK
Sequence of Tyrosine-protein kinase FRK (Homo sapiens) (P42685 whole entry): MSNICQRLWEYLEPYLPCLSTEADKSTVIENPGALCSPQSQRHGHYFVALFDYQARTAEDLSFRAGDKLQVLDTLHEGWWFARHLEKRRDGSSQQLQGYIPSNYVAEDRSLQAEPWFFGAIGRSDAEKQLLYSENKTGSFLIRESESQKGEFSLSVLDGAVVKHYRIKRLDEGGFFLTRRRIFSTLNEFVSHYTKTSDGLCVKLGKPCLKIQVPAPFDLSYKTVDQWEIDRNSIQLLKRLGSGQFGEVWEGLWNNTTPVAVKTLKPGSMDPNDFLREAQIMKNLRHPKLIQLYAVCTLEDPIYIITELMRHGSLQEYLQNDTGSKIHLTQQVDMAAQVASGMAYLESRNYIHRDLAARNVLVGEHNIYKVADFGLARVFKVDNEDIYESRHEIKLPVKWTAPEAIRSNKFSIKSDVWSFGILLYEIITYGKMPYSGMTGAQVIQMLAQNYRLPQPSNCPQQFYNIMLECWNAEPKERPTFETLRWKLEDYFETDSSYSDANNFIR

Structure (SMILES): O=C1NC(=O)c2c1c1c3ccccc3n3c1c1c2c2ccccc2n1C1CCC3O1
- residual activity [1]: 71%
- residual activity [2]: 66%
- residual activity [3]: -2%
- residual activity [4]: 1%
- residual activity [5]: 6%
- residual activity [6]: -2%
- residual activity [7]: 38%
- residual activity [8]: 45%
- residual activity [9]: 88% (inactive)
- residual activity [10]: 94%
- residual activity [11]: 84%
- residual activity [12]: 53%

Structure (SMILES): O=c1[nH]c2ccccc2n1C1CCN(Cc2ccc(-c3nc4cc5[nH]cnc5cc4nc3-c3ccccc3)cc2)CC1
- residual activity [1]: 99%
- residual activity [2]: 107%
- residual activity [13]: 101%
- residual activity [14]: 53%
- residual activity [3]: 88%
- residual activity [4]: 87%
- residual activity [5]: 85%
- residual activity [6]: 98%
- residual activity [7]: 102%
- residual activity [8]: 97%
- residual activity [15]: 101%
- residual activity [16]: 80%
- residual activity [9]: 97% (inactive)
- residual activity [10]: 94%
- residual activity [11]: 98%
- residual activity [12]: 77%
- residual activity [17]: 128%
- residual activity [18]: 89%
- residual activity [19]: 97%
- residual activity [20]: 64%

Structure (SMILES): COc1ccc2c(c[n+](C)c3c4cc5c(cc4ccc23)OCO5)c1OC
- residual activity [1]: 94%
- residual activity [2]: 69%
- residual activity [13]: 111%
- residual activity [14]: 96%
- residual activity [3]: 93%
- residual activity [4]: 93%
- residual activity [5]: 86%
- residual activity [6]: 88%
- residual activity [7]: 100%
- residual activity [8]: 95%
- residual activity [16]: 75%
- residual activity [9]: 96% (inactive)
- residual activity [10]: 77%
- residual activity [12]: 81%
- residual activity [17]: 133%
- residual activity [18]: 89%
- residual activity [19]: 96%
- residual activity [20]: 88%

Structure (SMILES): CC(C)(C)c1cc(C=C(C#N)C#N)cc(Br)c1O
- residual activity [1]: 100%
- residual activity [2]: 76%
- residual activity [13]: 115%
- residual activity [14]: 106%
- residual activity [4]: 51%
- residual activity [7]: 105%
- residual activity [8]: 104%
- residual activity [15]: 113%
- residual activity [16]: 97%
- residual activity [9]: 102% (inactive)
- residual activity [10]: 110%
- residual activity [11]: 100%
- residual activity [12]: 68%
- residual activity [19]: 26%
- residual activity [20]: 16%

Structure (SMILES): CCc1nc(-c2ccc(OC)cc2)[nH]c1-c1ccncc1
- residual activity [1]: 102%
- residual activity [2]: 100%
- residual activity [13]: 103%
- residual activity [14]: 105%
- residual activity [5]: 126%
- residual activity [6]: 125%
- residual activity [9]: 106% (inactive)
- residual activity [10]: 102%
- residual activity [12]: 65%
- residual activity [17]: 115%
- residual activity [18]: 114%
- residual activity [19]: 102%
- residual activity [20]: 82%

Structure (SMILES): CC(C)[C@H](CO)Nc1nc(Nc2cccc(Cl)c2)c2ncn(C(C)C)c2n1
- residual activity [1]: 59%
- residual activity [2]: 9%
- residual activity [13]: 122%
- residual activity [14]: 82%
- residual activity [3]: 100%
- residual activity [4]: 68%
- residual activity [5]: 116%
- residual activity [6]: 122%
- residual activity [7]: 87%
- residual activity [8]: 89%
- residual activity [15]: 75%
- residual activity [16]: 45%
- residual activity [9]: 99% (inactive)
- residual activity [10]: 87%
- residual activity [11]: 81%
- residual activity [12]: 97%
- residual activity [17]: 35%
- residual activity [18]: 4%
- residual activity [19]: 91%
- residual activity [20]: 85%

Structure (SMILES): CCn1cnc2c(Nc3cccc(Cl)c3)nc(N[C@@H]3CCCC[C@@H]3N)nc21
- residual activity [1]: 43%
- residual activity [2]: 8%
- residual activity [13]: 78%
- residual activity [14]: 29%
- residual activity [3]: 94%
- residual activity [4]: 23%
- residual activity [5]: 97%
- residual activity [6]: 39%
- residual activity [7]: 57%
- residual activity [8]: 13%
- residual activity [15]: 71%
- residual activity [16]: 47%
- residual activity [9]: 94% (inactive)
- residual activity [10]: 89%
- residual activity [11]: 95%
- residual activity [12]: 51%
- residual activity [17]: 49%
- residual activity [18]: 9%
- residual activity [19]: 75%
- residual activity [20]: 49%

Structure (SMILES): O=C1c2ccccc2-c2nc3nnnn3nc21
- residual activity [13]: 103%
- residual activity [14]: 120%
- residual activity [5]: 104%
- residual activity [6]: 108%
- residual activity [15]: 103%
- residual activity [16]: 64%
- residual activity [9]: 76% (inactive)
- residual activity [10]: 12%
- residual activity [11]: 126%
- residual activity [12]: 117%
- residual activity [17]: 146%
- residual activity [18]: 107%

Structure (SMILES): CN[C@@H]1C[C@H]2O[C@@](C)([C@@H]1OC)n1c3ccccc3c3c4c(c5c6ccccc6n2c5c31)C(=O)NC4
- residual activity [9]: 81% (inactive)
- residual activity [10]: 50%
- residual activity [11]: 0%
- residual activity [12]: 0%
